CHRM4 agonist: human M4 muscarinic receptor agonists, primary screen, CHO-K1 cells, Fluo-8 calcium fluorescence; Muscarinic acetylcholine receptor M4 (Homo sapiens), P08173; CHO-K1 hM4/Gqi5; vehicle 0%, full acetylcholine response 100%; activation, % at 3 µM; 0.14% of 360,000 active;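 active = activation above the run mean over all test wells plus 3 SD, cut at about 32% in these data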;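 note: peak over basal fluorescence ratio per well then scaled between controls; 0% = DMSO wells and 100% = acetylcholine at EC100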
Target sequence (P08173 whole entry, looked up): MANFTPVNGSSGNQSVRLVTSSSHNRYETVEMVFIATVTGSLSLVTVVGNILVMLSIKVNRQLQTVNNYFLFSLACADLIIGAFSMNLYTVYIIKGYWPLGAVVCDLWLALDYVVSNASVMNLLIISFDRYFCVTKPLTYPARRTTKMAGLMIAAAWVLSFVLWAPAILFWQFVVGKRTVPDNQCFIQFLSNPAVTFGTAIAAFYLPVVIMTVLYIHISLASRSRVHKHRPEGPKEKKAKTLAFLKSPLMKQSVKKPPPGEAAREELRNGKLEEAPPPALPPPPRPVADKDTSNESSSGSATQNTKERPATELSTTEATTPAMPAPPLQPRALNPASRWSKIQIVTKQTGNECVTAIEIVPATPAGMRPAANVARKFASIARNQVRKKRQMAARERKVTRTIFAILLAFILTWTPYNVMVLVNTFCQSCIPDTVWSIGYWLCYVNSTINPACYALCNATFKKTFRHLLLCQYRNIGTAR
CHO-K1 Ca antag: M1 antagonist counterscreen hit in parental CHO-K1 cells; ATP-induced calcium, Fluo-8 fluorescence; inhibition, % at 3 µM; 0.6% of 360,000 active; AID 602250;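 active = inhibition above a per-plate cutoff, the plate's mean sample inhibition plus 3 SD, cut at about 24% in these data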;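 note: 0% = DMSO plus EC80 ATP and 100% = DMSO alone without ATP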
CHRM4 antagonist: human M4 muscarinic receptor antagonists, primary screen, CHO cells, Fluo-8 calcium fluorescence | inhibition, % at 3 µM | 0.73% of 360,000 active | Muscarinic acetylcholine receptor M4 (Homo sapiens), P08173 | CHO-hM4 cells, ACh EC80;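 active = inhibition above its plate's cutoff, the mean inhibition of sample wells plus 3 SD, cut at about 27% in these data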;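 note: 0% = acetylcholine EC80 with DMSO and 100% = DMSO without agonist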
M1 ag parental: counter-screen for M1 agonists: effect in parental CHO-K1 cells | Fluo-8 calcium fluorescence; scaled to maximal ATP response, vehicle zero | activation, % at 3 µM | 0.48% of 360,000 active | AID 602248, 2012; in the data active = activation above about 15%;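 note: untransfected CHO-K1 host cells lacking M1 receptor as counterscreen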
CHO-K1 Ca PAM: nonselective calcium activators in parental CHO-K1 cells, primary screen, counter-screen for M1 PAM project, cell-based, Fluo-8 calcium fluorescence, full deck, 1536-well; 0.02% of 360,000 active; activation, % at 3 µM; AID 602247, 2012; ATP EC20; 0% at ATP EC20, 100% at ATP max;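 active = activation above the run cutoff, the mean activation of all test compounds plus 3 SD, cut at about 40% in these data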;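 note: peak over basal fluorescence ratio in a 140 s read after ATP addition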
M4 PAM: human M4 muscarinic receptor positive allosteric modulators, primary screen, CHO-K1 cells, Fluo-8 calcium fluorescence; CHO-K1 hM4/Gqi5, ACh EC20; 0% = ACh EC20, 100% = maximal ACh; 0.4% of 360,000 active; Muscarinic acetylcholine receptor M4 (Homo sapiens), P08173; activation, % at 3 µM; AID 624126, 2012;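 active = activation above its plate's cutoff, the mean activation of sample wells plus 3 SD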
An asterisk follows results filed as active; . = no result given. The list is not random: actives were taken first. Their share in the collection is about 2%.

SMILES | CHRM4 agonist | CHO-K1 Ca antag | CHRM4 antagonist | M1 ag parental | CHO-K1 Ca PAM | M4 PAM
CCCC[n+]1c2ccccc2cc2ccccc21 | 0.1 | -10.3 | 8.6 | 0.4 | -20.4 | -4.7
O=C(O)/C=C/c1ccc([N+](=O)[O-])o1 | 1.8 | -9.5 | -0.8 | 1.8 | 16.3 | 2.0
C[C@@H](NC(=O)c1nc[nH]c1C(=O)N1CCN(c2ccccc2)CC1)c1ccccc1 | 2.1 | -10.8 | 3.4 | -0.3 | 4.4 | 0.9
O=C(N/N=C/c1cccc(F)c1)c1ccc(Cl)cc1 | 0.2 | -8.4 | -6.1 | 1.0 | 10.1 | 1.8
Cc1c(C(=O)NCc2ccc(C(F)(F)F)cc2)sc(=O)n1Cc1cccc(F)c1 | 54.0* | 16.3 | 29.5* | 22.7* | 14.1 | -5.0
CC[N+](C)(CC)CCOC(=O)C1c2ccccc2Oc2ccccc21 | 0.7 | -5.7 | 99.3* | 0.4 | 10.2 | -16.8
O=C(COc1ccc2c(c1)oc(=O)c1ccccc12)N[C@@H](Cc1c[nH]c2ccccc12)C(=O)O | 0.4 | -1.6 | -9.7 | 0.4 | 22.2 | 5.3
CCCCCCCCCCCCN1[C@@H](CC(=O)OC)c2cc(F)ccc2S1(=O)=O | 2.0 | -17.4 | -5.3 | 0.2 | 10.9 | 30.0*
NC(=O)C1CCN(c2cc(Cl)nc(N)n2)CC1 | 1.9 | -6.6 | -15.4 | 1.3 | 17.0 | 25.8*
CC(=O)NCCC(=O)NCC1(N(C)Cc2ccccc2)Cc2ccccc2C1 | 0.8 | -7.5 | -3.6 | 15.6* | 20.5 | 0.2
CC(=O)Nc1ccc(-n2c(=O)c3ccccc3c3ccccc3c2=O)cc1 | 2.2 | -14.3 | -9.7 | -0.2 | -0.2 | 18.6
O=C(Cc1ncc(C(F)(F)F)cc1Cl)NCc1cccnc1 | 1.3 | -16.6 | -0.3 | 1.6 | 16.4 | -4.6
COc1ccc2c(C(=O)NCCCCO)c(-c3ccc(S(C)(=O)=O)cc3)sc2c1 | 8.6 | -25.1 | -8.6 | 2.2 | 23.3 | 2.9
CCN1C(=O)/C(=C2\Sc3ccccc3N2CC)OC1=S | 1.7 | 2.6 | -8.2 | 0.1 | 5.1 | 22.9*
O=C(Nc1cc2c3c(c1)CC(=O)N3CCC2)c1ccccc1C(F)(F)F | 2.6 | -9.7 | -7.3 | 1.1 | -4.4 | 0.6
Cn1c(=O)n(-c2cccc(Cl)c2)c(=O)c2c3c(sc21)COC(C)(C)C3 | -2.8 | 29.7* | 8.7 | -0.6 | -7.1 | -1.3
O=C(CC1Nc2ccccc2NC1=O)Nc1ccc2c(c1)OCO2 (stereo not drawn) | 0.9 | 28.1* | 10.6 | -0.2 | -18.0 | -7.9
CC(NCCCOc1cccc2ccccc12)c1ccccc1 (stereo not drawn) | 28.5 | 4.8 | 4.7 | 28.3* | 11.1 | -0.3
O=C1c2ccccc2C(=O)N1Cc1ccco1 | 1.2 | -5.9 | 1.2 | 0.2 | 10.3 | 7.5
O=C(CN(Cc1ccccc1F)C(=O)Cn1nnc(-c2cccs2)n1)NC1CCCCC1 | 1.1 | -9.3 | -11.4 | 2.1 | 2.3 | 2.9
CN1/C(=C\C=C2/SC(=S)N(CC(=O)O)C2=O)C(C)(C)c2ccccc21 | 17.9 | 12.3 | 3.4 | 30.5* | 13.2 | -1.0
CCCCOc1ccc(S(=O)(=O)NNC(=O)C2Cc3c(ccc4ccccc34)O2)cc1 (stereo not drawn) | 1.1 | -20.4 | 1.3 | 0.4 | 27.3 | 1.1
Cn1c(-c2ccc3c(c2)OCO3)cnc1NCc1ccccc1Cl | 0.7 | -8.1 | 50.4* | 3.2 | 7.6 | -26.2
C=CCn1c(N2CCCC2)nc2c1c(=O)[nH]c(=O)n2C | 0.2 | -18.7 | -1.8 | 0.3 | 12.7 | 8.5
CC(C)CCNC(=S)Nc1ccc(Br)cc1 | 10.9 | 11.6 | 21.5 | 10.8 | -5.4 | -17.3
COc1cc(C2Nc3cc(Cl)c(S(N)(=O)=O)cc3S(=O)(=O)N2)cc(OC)c1OC (stereo not drawn) | -0.1 | -3.3 | 10.2 | 0.4 | 16.4 | 23.9*
COc1ccccc1C(CC(=O)c1ccccc1)C(=O)c1ccccc1 (stereo not drawn) | 14.2 | . | 27.4* | . | . | -11.0
